GPR32 ag: agonists of human resolvin D1 receptor DRV1 (GPR32). CHO-K1 GPR32 beta-arrestin PathHunter luminescence, 90 min; zero percent set by DMSO-only wells. activation, % at 76.9 µM. 2.5% of 48,000 active. AID 1346428;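 active = activation of at least 60% and not above a set upper limit, about 1 call in 100 departs from these limits; inconclusive = activation of 40% to 60%, or above that upper limit; inactive = activation under 40%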; note: 0% is about no effect
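Agonism was scored as beta-arrestin recruitment to ProLink-fused GPR32 in stably transfected CHO-K1 cells, giving a chemiluminescent beta-Gal signal; compounds were incubated 90 min at 37 °C.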
NTMT1 inh: inhibitors of human N-terminal methyltransferase NTMT1. NTMT1 MTase-Glo SAH luminescence, purified enzyme. AID 1645870. 2.5% of 59,000 active. Potency, µM (highest dose often 114 µM), inactives show top-dose activity change, negative = inhibition, hits mostly inhibitors. Q9BV86;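 note: potency is the fitted concentration of half-maximal effect; plate controls were DMSO vehicle for no effect and no enzyme for full effect; nearly all actives have a fitted effect of over 65% in size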
SKOV3 invasion: inhibitors of ovarian cancer cell adhesion and invasion in omental model; SKOV3ip1-GFP adhesion/invasion on 3D omental model, fluorescence; AID 1963576; 0.1% of 46,000 active; Potency, µM (series often up to 45.8 µM), for inactives: at the highest dose activity change, negative = inhibition, most hits filed as inhibitors;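 note: potency is the fitted concentration of half-maximal effect; plate controls were DMSO wells for no effect and tomatine positive control wells for full effect; nearly all actives have a fitted effect of over 65% in size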
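A 3D layer of primary human omental fibroblasts, mesothelial cells, fibronectin and collagen I, grown 48 hr, received SKOV3ip1-GFP cells in serum-free medium plus compounds at 0.36-46 umol/L. After 2 hr RT and 16 hr 37 C, fixed adherent GFP cells were counted; normalized to DMSO and tomatine.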
FH mod: Identification of activators of human fumarate hydratase by quantitative high-throughput screening; Fumarate hydratase, mitochondrial (Homo sapiens), P07954; FH coupled MDH/diaphorase resazurin fluorescence, 15 min; Potency, µM (top dose mostly 79.9 µM), for the others: top-dose activity change, negative = inhibition, most hits filed as inhibitors; 0.22% of 54,000 active; note: potency is the fitted concentration of half-maximal effect; % is set by controls: 0 for no effect and ±100 for the full control effect; the screen sought activators but most active calls are inhibition curves; nearly all actives have a fitted effect of over 45% in size
DYRK1A KinaseGlo: human DYRK1A kinase inhibition by ATP depletion readout | 80% of 100 active | AID 2705 | recombinant DYRK1A, Kinase-Glo ATP depletion luminescence | Potency, µM (highest dose often 76.9 µM), without a hit: at the top dose activity change, negative = inhibition, most hits filed as inhibitors | shares compounds with NTMT1 inh
Sfp PPTase inh: inhibits purified B. subtilis Sfp PPTase; 78% of 230 active; Potency, µM (series often up to 114 µM), inactives show at the top dose activity change, negative = inhibition, hits mostly inhibitors; purified Sfp PPTase enzyme activity, qHTS; shares compounds with NTMT1 inh
Bsub HM489 growth: reduces growth of B. subtilis HM489 strain. shares compounds with NTMT1 inh. B. subtilis HM489 (acpS-) growth, BacTiter-Glo, 5 h. Potency, µM (highest dose often 114 µM), inactives show at the top dose activity change, negative = inhibition, usual class: inhibitors. 50% of 220 active
Sfp PPTase gel: inhibits B. subtilis Sfp PPTase in gel assay; shares compounds with NTMT1 inh; purified Sfp PPTase, gel-based product detection; Potency, µM (doses to about 250 µM), inactives show at the highest dose activity change, negative = inhibition, hits mostly inhibitors; 54% of 220 active; AID 540355
Sfp inh gel: confirmation of Bacillus subtilis Sfp PPTase inhibitors. shares compounds with NTMT1 inh. purified Sfp PPTase, gel-based product detection. Potency, µM (titrated, usually from 250 µM), without a hit: at the highest dose activity change, negative = inhibition, usual class: inhibitors. 90% of 45 active. AID 602362
Sfp inh SAR2: Sfp phosphopantetheinyl transferase inhibition, SAR round 2; shares compounds with NTMT1 inh; purified Sfp enzyme, PPTase activity, qHTS; Potency, µM (titrated, usually from 57.1 µM), for the others: at the highest dose activity change, negative = inhibition, usual class: inhibitors; 87% of 230 active
hGST A1-1 inh: counter-screen for Sfp PPTase inhibitors: hGST A1-1 inhibition | shares compounds with NTMT1 inh | hGST A1-1 enzyme activity counter-screen, qHTS | Potency, µM (titrated, usually from 114 µM), for the others: at the highest dose activity change, negative = inhibition, most hits filed as inhibitors | 55 tested, under 10 active | AID 602391
USP2a K63: confirmation of human USP2a inhibitors with K63 diubiquitin substrate; shares compounds with NTMT1 inh; USP2 cleavage of DiUb K63-3IQF, fluorescence kinetic; Potency, µM (titrated, usually from 57.5 µM), inactives show top-dose activity change, negative = inhibition, actives largely listed as inhibitors; 80% of 30 active
Target sequence (O75604 whole entry, looked up): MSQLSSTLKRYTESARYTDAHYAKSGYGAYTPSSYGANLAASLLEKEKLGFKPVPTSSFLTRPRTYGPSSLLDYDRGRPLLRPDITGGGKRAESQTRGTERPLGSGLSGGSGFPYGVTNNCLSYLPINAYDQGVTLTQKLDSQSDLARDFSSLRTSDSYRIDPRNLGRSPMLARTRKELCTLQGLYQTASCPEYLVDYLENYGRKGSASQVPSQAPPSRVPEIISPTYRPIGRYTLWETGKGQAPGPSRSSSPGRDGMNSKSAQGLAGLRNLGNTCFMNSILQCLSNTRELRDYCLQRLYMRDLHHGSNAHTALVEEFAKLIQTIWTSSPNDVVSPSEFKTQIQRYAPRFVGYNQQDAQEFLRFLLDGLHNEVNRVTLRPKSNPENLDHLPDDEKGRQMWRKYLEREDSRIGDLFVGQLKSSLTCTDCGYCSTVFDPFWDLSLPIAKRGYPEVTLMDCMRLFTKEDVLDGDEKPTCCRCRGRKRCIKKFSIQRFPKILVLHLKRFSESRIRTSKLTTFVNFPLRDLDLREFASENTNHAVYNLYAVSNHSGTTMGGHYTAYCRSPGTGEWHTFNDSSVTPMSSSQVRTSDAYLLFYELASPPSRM
Casp6 inh: selectivity of USP2a inhibitors: human caspase-6 inhibition; shares compounds with NTMT1 inh; Caspase 6 enzyme, Caspase-Glo 6 luminescence; activity change, negative = inhibition, % at 46.1 µM; 30 tested, under 10 active
HSD17B4 counter: counter-screen for HPGD inhibitors: human HSD17B4 inhibition; shares compounds with NTMT1 inh; purified HSD17B4, estradiol/NAD+, NADH fluorescence; Potency, µM (series often up to 57.1 µM), for the others: at the top dose activity change, negative = inhibition, most hits filed as inhibitors; 10% of 230 active
ALDH1A1 inh: inhibits human ALDH1A1, off-target for HPGD inhibitors | shares compounds with NTMT1 inh | recombinant ALDH1A1, NADH fluorescence, propionaldehyde/NAD+ | Potency, µM (top dose mostly 57.1 µM), without a hit: at the top dose activity change, negative = inhibition, most hits filed as inhibitors | 93% of 230 active | AID 743195
* hit, by the source's call; [ ] = another dose, or the depositor's remark. Rows were chosen to be rich in hits. Some 3.8% of all compounds tested hit in one or more screens of this group. Unless noted, calls come from the whole dose curve; as a rule, active = well fitted curve in the direction sought with a large enough effect; inconclusive = small, poorly fitted or top-dose-only effect, or another doubt; inactive = no such curve, though single readings can be large; an effect the other way counts as inactive or inconclusive.

Results for Cc1ccnc(N=C(N)N2CCN(c3cccc(C(F)(F)F)c3)CC2)c1 ?
Sfp PPTase inh: inconclusive; Bsub HM489 growth: inconclusive; Sfp PPTase gel: 1%; Sfp inh gel: 1%; Sfp inh SAR2: 36µM*; hGST A1-1 inh: inconclusive

How did COC(=O)c1ccc([C@@H]2Nc3c(cccc3C(F)(F)F)[C@@H]3C=CC[C@@H]32)cc1 do in these assays?
GPR32 ag: -24; NTMT1 inh: 3%; SKOV3 invasion: 3%; FH mod: -5%

How did Cc1ccc(S(=O)(=O)Nc2ncccc2C(=O)Nc2nc(-c3ccccc3)cs2)cc1 do in these assays?
USP2a K63: 3.4µM*; Casp6 inh: -4

Results for CCNC(=O)CCCC=CC[C@@H]1[C@H](C=CC(O)CCc2ccccc2)[C@@H](O)C[C@@H]1O (stereo partly drawn) ?
NTMT1 inh: -4%[57.5 µM]; SKOV3 invasion: 2%; FH mod: 15%[53.3 µM]

What do the screens show for `Cc1ccc(S(=O)(=O)Nc2ccc(Cl)cc2C(=O)Nc2nc(-c3ccccc3)cs2)cc1`?
NTMT1 inh: inconclusive; USP2a K63: 1.2µM*; Casp6 inh: 0

What do the screens show for `Cc1cc(C)nc(NC(=S)N2CCN(c3ccc(N4CCCC4)nn3)CC2)c1`?
NTMT1 inh: inconclusive; Sfp PPTase inh: inconclusive; Bsub HM489 growth: inconclusive; Sfp PPTase gel: 13µM*; Sfp inh SAR2: 5.8µM*; HSD17B4 counter: 27µM*; ALDH1A1 inh: 19µM*

What do the screens show for `COc1ccc(CCNC(=O)c2ccc3c(Cl)c4c(nc3c2)CCCC4)cc1OC`?
GPR32 ag: 24; NTMT1 inh: -18%; SKOV3 invasion: 123%; FH mod: inconclusive

How did c1csc(CNc2ncnc3ccc(-c4ccc5c(c4)OCCO5)cc23)c1 do in these assays?
NTMT1 inh: inconclusive; DYRK1A KinaseGlo: 0.37µM*

How did CC1(C)O[C@@H]2C[C@H]3[C@@H]4CCC5=CC(=O)C=C[C@]5(C)[C@H]4[C@@H](O)C[C@]3(C)[C@]2(C(=O)CO)O1 do in these assays?
NTMT1 inh: 14%

How did Cc1ccc(S(=O)(=O)Nc2cc(C(F)(F)F)ccc2C(=O)Nc2nc(-c3ccccc3)cs2)cc1 do in these assays?
NTMT1 inh: inconclusive; USP2a K63: 1.7µM*; Casp6 inh: -15

How did O=C(Nc1ccc(S(=O)(=O)Nc2nccs2)cc1)c1ccc2ccccc2c1 do in these assays?
NTMT1 inh: inconclusive; USP2a K63: 3.9µM*; Casp6 inh: -26

How did CCN(C(=O)Cc1c(C(=O)O)c(C)cn1C)c1cccc(Cl)c1 do in these assays?
GPR32 ag: -5; NTMT1 inh: 4%; SKOV3 invasion: 3%; FH mod: 2%

What do the screens show for `COc1cccc(NC(=O)C2CCCN(c3ncnc4onc(C)c34)C2)c1` (stereo not drawn)?
GPR32 ag: 11; NTMT1 inh: 8%; SKOV3 invasion: 7%; FH mod: 0%

How did COc1ccc(Cl)cc1C1CC(=O)Nc2cc3c(cc21)OCCO3 (stereo not drawn) do in these assays?
GPR32 ag: -10; NTMT1 inh: -2%; SKOV3 invasion: -8%; FH mod: -10%

Results for Cc1ccnc(NC(=S)N2CCN(c3cccc(C(F)(F)F)c3)C2)c1 ?
NTMT1 inh: -11%[57.5 µM]; Sfp PPTase inh: 3%; Bsub HM489 growth: -28%; Sfp PPTase gel: inconclusive; Sfp inh SAR2: 0.81µM*; HSD17B4 counter: -8%; ALDH1A1 inh: 22µM*

Results for CCCNC(=O)CCc1c(C)nc2nc(-c3cc(OC)cc(OC)c3)nn2c1C ?
GPR32 ag: 4; NTMT1 inh: -14%; SKOV3 invasion: 0%; FH mod: -23%

How did COc1ccc(COc2cc3oc(=O)c4cc(C(C)O)ccc4c3cc2OC)cc1 (stereo not drawn) do in these assays?
NTMT1 inh: 23%; SKOV3 invasion: -10%; FH mod: -4%

What do the screens show for `CCCn1cc(S(=O)(=O)c2ccccc2)c(=O)c2cc(F)c(N3CCCCC3)cc21`?
GPR32 ag: -16; NTMT1 inh: inconclusive; SKOV3 invasion: 5%; FH mod: -11%

Source: PubChem BioAssay
